Source: PubChem BioAssay (NCATS)
Records with an inconclusive call do not appear. Calls of active or inactive are those of the source. Unless noted, the call rests on the fitted dose curve; in most records, active means well fitted curve in the direction sought with a large enough effect; inconclusive means small, poorly fitted or top-dose-only effect, or another doubt; inactive means no such curve, though single readings can be large; an effect the other way counts as inactive or inconclusive.

Columns and labels:
[1] = target: Lysosomal acid glucosylceramidase (Homo sapiens) (UniProt P04062); assay: Glucocerebrosidase-p2 (AID 348; in the data active means potency below about 10 µM; further: potency means the concentration at half of the fitted maximal effect); settings: purified GBA, blue fluorogenic substrate, 40 min
How it was run: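 Normal human glucocerebrosidase (0.2 nM) with blue fluorogenic substrate (80 uM final) in citrate/phosphate pH 5.9 with 10mM sodium taurocholate, 0.01% tween-20; 40 min RT, NaOH/glycine stop; fluorescence Ex 365/Em 440; AC50 from a titration from 0.6 nM upwards.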

[2] = NFAT Signaling Pathway (AID 444; active means well fitted curve in either direction with a large enough effect, not every such curve was filed as active;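 further: carbachol stimulus at about its EC50 of 1 µM final; on the % scale 0 is the no-effect control and ±100 the full control effect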); settings: Jurkat NFAT-bla M1, carbachol, beta-lactamase ratio, 5 h; at 7.69 µM (top of the series) unless noted
How it was run: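 Jurkat cells with NFAT-driven β-lactamase reporter and co-expressed M1 receptor, stimulated with carbachol (final 1 uM, ~EC50), compound titration, 5 h at 37 °C. CCF4 loaded 1 h at RT; 460/530 nm ratio gave %activity and AC50.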

[3] = target: Glucocorticoid receptor (Homo sapiens) (UniProt P04150); assay: GR-GFP Redistribution (AID 450;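 active means compounds whose dose series gives a full or clear partial fitted curve of increased nuclear translocation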; further: potency means the concentration at half of the fitted maximal effect); settings: U2OS GR-GFP nuclear translocation, laser cytometry, 2 h
[4] = target: Glucocorticoid receptor (Homo sapiens) (UniProt P04150); assay: GR-EFC Redistribution (AID 451; calls by dose curve; further: potency means the concentration at half of the fitted maximal effect); settings: CHO-K1 GR-EFC translocation, beta-gal luminescence, 2 h
How it was run: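 CHO-K1 cells expressing nuclear EA and GR-ED fragments of b-gal; compounds titrated up to 46 uM final, 2 h at 37 C. GR nuclear translocation read as complemented b-gal luminescence after 1 h RT detection.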

[5] = target: Mitogen-activated protein kinase 10 (Mus musculus) (UniProt Q61831); assay: JNK3 AlphaScreen Assay (AID 530; active means well fitted curve in either direction with a large enough effect, not every such curve was filed as active;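 further: kinase came from lysate of stimulated human HepG2 cells; signal reports phosphorylation of biotinylated GST-cJun 1-79 at Ser73 with 10 µM ATP; on the % scale 0 is the no-effect control and ±100 the full control effect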)
How it was run: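 HepG2 lysate (IL-1b/TNFa pre-activated) + biotin-GST-cJun 1-79 + anti-pSer73 cJun; cpd titration, 15 min RT; ATP 10 uM start; Tris pH 7.6, MgCl2, DTT, vanadate; beads in EDTA buffer; AlphaScreen.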

[6] = target: 3',5'-cyclic-AMP phosphodiesterase 4B (Homo sapiens) (UniProt Q07343); assay: qHTS Assay for Inhibitors of PDE-IV (AID 607; active means well fitted activation curve with a large enough effect in the main read-out, with a control signal flat, not every such curve was filed as active; further: % of control where 0% means no effect)
How it was run: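 The readout is membrane depolarisation from a cAMP-sensing CNG channel, detected with a potential dye at ex 535/em 590. Cells were HEK293-derived (endogenous PDE-IV) at 1000 cells/well, titrated up to 22.9 uM final.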

[7] = qHTS Assay for Identification of Small Molecule Agonists for Hypoxia Response Element Signaling Pathway (AID 914; active means well fitted activation curve with a large enough effect in the signal ratio, with a control signal flat, not every such curve was filed as active; the % refers to the signal ratio; further: potency means the concentration at half of the fitted maximal effect); settings: ME-180 HRE-bla reporter, beta-lactamase ratio, CoCl2, 17 h; activation: stronger effect = higher value
How it was run: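 In Opti-MEM containing 0.5% dialyzed FBS and 10 mM HEPES, ME-180 HRE-bla cells received a compound titration and EC50 CoCl2. They were incubated 17 hours, then CCF4-loaded 2.5 hours at room temperature before ratio reading.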

[8] = qHTS Assay for Lipid Storage Modulators (AID 1519; calls by dose curve); settings: Drosophila S3 cells, BODIPY lipid droplet/cell ratio, laser cytometry, cells loaded with oleic acid; for activity change, negative = inhibition: at 57.5 µM (top of the series)
How it was run: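 Cells seeded at 5,000 per well were treated with compounds over a concentration series and loaded with oleic acid (400 uM, as added). Lipid droplet fluorescence (488 nm excitation, 500-530 nm channel) was read by laser-scanning cytometry and normalized to 20 uM Triacsin C.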

[9] = target: Dual specificity protein kinase CLK4 (Homo sapiens) (UniProt Q9HAZ1); assay: qHTS Assay for Inhibitors of CDC-like Kinase 4 (Kinase-Glo Assay) (AID 1770); further: nearly all actives have a fitted effect of over 65% in size; further: potency means the concentration at half of the fitted maximal effect
How it was run: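 Luminescent ATP-depletion read-out (Kinase-Glo) after 4.5 h room-temperature reaction of Clk4 (25 nM final) with RS peptide (100 uM) and ATP (1 uM), pH 7.5 Tris buffer with MgCl2 and DTT.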

[10] = target: Dual specificity protein kinase CLK4 (Homo sapiens) (UniProt Q9HAZ1); assay: qHTS Assay for Inhibitors of CDC-like Kinase 4 (ADP-Glo Assay) (AID 1771); further: nearly all actives have a fitted effect of over 70% in size; further: potency means the concentration at half of the fitted maximal effect
How it was run: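 In this ADP-Glo format, 1 uM ATP and 100 uM RS peptide served as substrates for 25 nM Clk4 in Mg2+/EGTA/DTT/Triton buffer; reactions ran 1 hr at room temperature before luminescent ADP quantification.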

[11] = target: Dual specificity protein kinase CLK4 (Homo sapiens) (UniProt Q9HAZ1); assay: qHTS Assay for Inhibitors of CDC-like Kinase 4 (ADP-FP Assay) (AID 1795); further: nearly all actives have a fitted effect of over 60% in size; further: potency means the concentration at half of the fitted maximal effect
How it was run: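 Kinase activity was measured as ADP production using Transcreener orange tracer (4 nM) and ADP antibody (1 ug/mL) fluorescence polarization, with ADP calculated from a calibration curve. The 1 h reaction contained 6.25 nM Clk4, 1 uM ATP and 100 uM RS peptide at pH 7.5 with Mg2+.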

[12] = target: Ubiquitin carboxyl-terminal hydrolase 1 (Homo sapiens) (UniProt O94782); assay: Inhibitors of USP1/UAF1: Pilot qHTS (AID 504865);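 further: rhodamine fluorescence freed from ubiquitin-rhodamine substrate followed over time; top concentration of the series differs between compounds; on the % scale 0 is the no-effect control and ±100 the full control effect; nearly all actives have a fitted effect of over 35% in size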
How it was run: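 Deubiquitinase activity followed as kinetic rhodamine fluorescence release from 150 nM Ub-Rho. 1 nM USP1/UAF1 with compound, after 15 min room-temperature preincubation, in HEPES pH 7.8 buffer containing TCEP, EDTA, BSA and Tween-20.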

[13] = Primary qHTS for small molecule stabilizers of the endoplasmic reticulum resident proteome: Secreted ER Calcium Modulated Protein (SERCaMP) assay (AID 1508630); further: on the % scale 0 is the no-effect control and ±100 the full control effect
How it was run: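 The SH-SY5Y reporter protocol was run at 3 concentrations up to 38.3 uM (primary) or 11 concentrations (follow-up): 16 h compound, 100 nM thapsigargin for 4 h, then extracellular luciferase luminescence.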

[14] = target: Cytochrome P450 1A2 (Homo sapiens) (UniProt P05177); assay: p450-cyp1a2 (AID 410; calls by dose curve; further: potency means the concentration at half of the fitted maximal effect)
How it was run: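 Read-out is luminescence from luciferin produced by CYP1A2 demethylation of Luciferin-ME (100uM, at Km). Detection reagent stopped the 60 min NADPH-dependent reaction; signals were normalized to 57 uM furafylline.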

[15] = AP1 Signaling Pathway (AID 357; active means well fitted curve in either direction with a large enough effect, not every such curve was filed as active;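 further: ME-180 reporter cells stimulated with EGF at its EC50 level; on the % scale 0 is the no-effect control and ±100 the full control effect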); settings: ME-180 AP-1-bla reporter, EGF-induced, beta-lactamase ratio, 5 h; at 7.69 µM (top of the series) unless noted
How it was run: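 Read-out was the 460nm/530nm emission ratio (excitation 405nm) after CCF4 loading for 2.5 hours at room temperature. Cells carried an AP-1-driven beta-lactamase reporter, were stimulated with EC50 EGF plus compound for 5 hours, and AC50 values came from titrations.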

[16] = Stat Signaling Pathway (AID 446; active means well fitted curve in either direction with a large enough effect, not every such curve was filed as active); settings: ME-180 (cervical carcinoma) SIE beta-lactamase reporter, IL-6 stimulated, 5 h; at 7.69 µM (top of the series) unless noted
How it was run: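 Emission at 460 and 530 nm (excitation 405 nm) reports SIE-controlled beta-lactamase in ME-180 cells. Cells received compound with 40 pM IL-6 for 5 hrs at 37 C; data scaled between 300 pM IL-6 and 125 nM JAK-inhibitor controls.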

[17] = target: Cytochrome P450 3A4 (Homo sapiens) (UniProt P08684); assay: qHTS Assay for Activators of Cytochrome P450 3A4 (AID 885); further: nearly all actives have a fitted effect of over 65% in size
How it was run: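 Activators are scored by enhanced luminescence from CYP3A4 conversion of luciferin-PPXE (25uM, equal to KM) to luciferin, after 60 min at RT with an NADPH-regenerating system.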

[18] = target: Cytochrome P450 3A4 (Homo sapiens) (UniProt P08684); assay: qHTS Assay for Inhibitors and Substrates of Cytochrome P450 3A4 (AID 884); further: potency means the concentration at half of the fitted maximal effect; nearly all actives have a fitted effect of over 50% in size
How it was run: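 Luminescent readout of luciferin produced by CYP3A4 (20 nM) dealkylation of Luciferin-PPXE, 25 uM (its KM). NADPH-driven reaction ran 60 min at RT after 10 min compound preincubation; data scaled to 57 uM ketoconazole as 100% inhibition.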

[19] = measured here: cell count channel max response
[20] = measured here: lipid channel max response

Chain of Cytochrome P450 3A4 (Homo sapiens) (P08684 whole entry, looked up): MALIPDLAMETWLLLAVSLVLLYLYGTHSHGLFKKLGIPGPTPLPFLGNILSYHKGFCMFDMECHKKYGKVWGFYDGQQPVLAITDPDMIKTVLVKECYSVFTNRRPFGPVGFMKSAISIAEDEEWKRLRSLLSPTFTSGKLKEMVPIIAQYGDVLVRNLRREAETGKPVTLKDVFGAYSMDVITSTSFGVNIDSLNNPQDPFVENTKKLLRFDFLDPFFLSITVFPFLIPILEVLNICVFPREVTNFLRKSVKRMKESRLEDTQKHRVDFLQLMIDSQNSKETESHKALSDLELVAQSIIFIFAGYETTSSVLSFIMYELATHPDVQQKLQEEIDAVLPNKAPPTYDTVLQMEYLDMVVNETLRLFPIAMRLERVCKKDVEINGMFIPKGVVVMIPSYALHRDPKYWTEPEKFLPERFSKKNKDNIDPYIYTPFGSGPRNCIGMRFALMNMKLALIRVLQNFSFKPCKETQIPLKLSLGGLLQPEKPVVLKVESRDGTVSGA
Chain of Cytochrome P450 1A2 (Homo sapiens) (P05177 whole entry, looked up): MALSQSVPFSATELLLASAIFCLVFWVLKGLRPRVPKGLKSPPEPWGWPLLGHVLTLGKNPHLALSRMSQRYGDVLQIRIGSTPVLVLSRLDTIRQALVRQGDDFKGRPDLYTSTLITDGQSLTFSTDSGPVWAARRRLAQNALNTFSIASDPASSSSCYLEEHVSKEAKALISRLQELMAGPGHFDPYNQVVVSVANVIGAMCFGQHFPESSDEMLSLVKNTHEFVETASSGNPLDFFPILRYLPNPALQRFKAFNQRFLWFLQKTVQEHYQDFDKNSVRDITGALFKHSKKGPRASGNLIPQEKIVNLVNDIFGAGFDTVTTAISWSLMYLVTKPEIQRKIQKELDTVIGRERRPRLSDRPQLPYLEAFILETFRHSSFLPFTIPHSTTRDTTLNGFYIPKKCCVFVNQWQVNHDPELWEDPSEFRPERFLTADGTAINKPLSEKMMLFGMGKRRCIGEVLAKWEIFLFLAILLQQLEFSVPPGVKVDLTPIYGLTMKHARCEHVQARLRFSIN
Chain of 3',5'-cyclic-AMP phosphodiesterase 4B (Homo sapiens) (Q07343 whole entry, looked up): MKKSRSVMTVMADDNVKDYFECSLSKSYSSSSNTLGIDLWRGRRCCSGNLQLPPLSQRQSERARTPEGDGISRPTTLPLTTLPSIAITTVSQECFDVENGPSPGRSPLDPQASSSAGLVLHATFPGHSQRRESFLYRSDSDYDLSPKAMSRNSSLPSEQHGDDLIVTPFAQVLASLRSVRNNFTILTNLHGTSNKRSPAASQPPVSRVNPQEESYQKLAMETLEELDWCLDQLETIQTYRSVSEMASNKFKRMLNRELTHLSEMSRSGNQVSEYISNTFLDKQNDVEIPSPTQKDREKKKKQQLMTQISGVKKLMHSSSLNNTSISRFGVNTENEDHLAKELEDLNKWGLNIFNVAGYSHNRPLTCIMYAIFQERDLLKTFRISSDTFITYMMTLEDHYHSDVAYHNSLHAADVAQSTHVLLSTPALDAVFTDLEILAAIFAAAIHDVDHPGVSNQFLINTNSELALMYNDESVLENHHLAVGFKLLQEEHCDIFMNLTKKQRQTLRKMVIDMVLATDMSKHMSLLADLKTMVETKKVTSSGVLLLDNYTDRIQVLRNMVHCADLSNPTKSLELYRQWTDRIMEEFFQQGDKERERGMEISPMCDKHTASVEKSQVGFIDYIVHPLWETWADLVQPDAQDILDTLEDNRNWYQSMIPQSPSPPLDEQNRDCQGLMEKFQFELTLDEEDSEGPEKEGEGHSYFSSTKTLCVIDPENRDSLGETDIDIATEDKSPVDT
Chain of Glucocorticoid receptor (Homo sapiens) (P04150 whole entry, looked up, the tested form may be a part): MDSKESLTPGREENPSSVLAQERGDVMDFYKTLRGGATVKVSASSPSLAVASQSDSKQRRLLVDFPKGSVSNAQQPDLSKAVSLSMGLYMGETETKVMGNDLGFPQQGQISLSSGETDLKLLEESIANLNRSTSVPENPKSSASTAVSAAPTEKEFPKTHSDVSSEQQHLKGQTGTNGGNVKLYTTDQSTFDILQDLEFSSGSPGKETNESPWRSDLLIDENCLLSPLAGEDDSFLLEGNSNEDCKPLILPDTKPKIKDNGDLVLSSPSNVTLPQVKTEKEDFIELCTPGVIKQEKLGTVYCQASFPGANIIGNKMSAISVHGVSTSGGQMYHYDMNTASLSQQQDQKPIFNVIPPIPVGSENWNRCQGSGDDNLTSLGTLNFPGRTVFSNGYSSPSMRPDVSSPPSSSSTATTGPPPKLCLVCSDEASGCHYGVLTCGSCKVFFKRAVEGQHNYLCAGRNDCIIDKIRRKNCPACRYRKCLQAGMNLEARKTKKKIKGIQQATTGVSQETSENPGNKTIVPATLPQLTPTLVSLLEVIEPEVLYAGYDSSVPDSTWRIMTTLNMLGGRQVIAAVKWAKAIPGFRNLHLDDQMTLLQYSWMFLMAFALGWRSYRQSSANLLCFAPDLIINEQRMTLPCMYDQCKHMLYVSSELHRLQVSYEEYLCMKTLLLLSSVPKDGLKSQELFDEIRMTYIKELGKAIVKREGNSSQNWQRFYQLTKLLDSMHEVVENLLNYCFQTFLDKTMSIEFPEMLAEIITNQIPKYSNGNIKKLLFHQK
Chain of Ubiquitin carboxyl-terminal hydrolase 1 (Homo sapiens) (O94782 whole entry, looked up): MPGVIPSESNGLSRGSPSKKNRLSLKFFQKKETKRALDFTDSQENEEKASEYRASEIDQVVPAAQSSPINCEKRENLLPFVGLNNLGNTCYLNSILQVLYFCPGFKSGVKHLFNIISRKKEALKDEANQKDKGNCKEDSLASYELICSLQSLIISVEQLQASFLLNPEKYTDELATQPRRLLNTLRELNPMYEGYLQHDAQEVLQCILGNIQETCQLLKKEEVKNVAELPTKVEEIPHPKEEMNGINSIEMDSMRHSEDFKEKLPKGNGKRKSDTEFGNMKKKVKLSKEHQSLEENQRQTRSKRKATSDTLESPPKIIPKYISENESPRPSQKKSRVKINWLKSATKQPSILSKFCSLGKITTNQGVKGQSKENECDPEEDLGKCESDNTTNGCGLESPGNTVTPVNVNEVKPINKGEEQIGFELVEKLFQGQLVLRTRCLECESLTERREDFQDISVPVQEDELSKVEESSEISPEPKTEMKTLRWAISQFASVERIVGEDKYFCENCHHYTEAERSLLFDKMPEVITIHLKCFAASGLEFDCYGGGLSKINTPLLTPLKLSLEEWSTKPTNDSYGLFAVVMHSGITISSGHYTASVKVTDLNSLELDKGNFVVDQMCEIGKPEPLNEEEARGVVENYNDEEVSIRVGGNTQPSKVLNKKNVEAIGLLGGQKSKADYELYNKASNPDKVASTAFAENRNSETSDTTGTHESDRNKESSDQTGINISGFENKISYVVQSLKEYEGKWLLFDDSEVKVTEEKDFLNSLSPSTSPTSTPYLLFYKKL
Chain of Lysosomal acid glucosylceramidase (Homo sapiens) (P04062 whole entry, looked up): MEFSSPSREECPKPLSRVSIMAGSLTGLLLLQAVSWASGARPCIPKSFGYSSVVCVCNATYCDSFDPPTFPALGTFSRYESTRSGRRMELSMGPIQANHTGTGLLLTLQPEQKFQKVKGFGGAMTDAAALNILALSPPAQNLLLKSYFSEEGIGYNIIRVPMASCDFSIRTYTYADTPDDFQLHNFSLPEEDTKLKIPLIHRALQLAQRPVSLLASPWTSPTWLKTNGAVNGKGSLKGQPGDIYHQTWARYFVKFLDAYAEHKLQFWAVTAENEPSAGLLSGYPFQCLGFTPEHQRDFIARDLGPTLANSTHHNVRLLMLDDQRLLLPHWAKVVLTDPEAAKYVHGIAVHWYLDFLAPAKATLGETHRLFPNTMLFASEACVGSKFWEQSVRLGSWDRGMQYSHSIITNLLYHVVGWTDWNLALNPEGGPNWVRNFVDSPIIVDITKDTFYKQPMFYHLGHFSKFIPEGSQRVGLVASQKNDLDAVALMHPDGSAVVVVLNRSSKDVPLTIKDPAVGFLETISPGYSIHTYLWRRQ
Chain of Dual specificity protein kinase CLK4 (Homo sapiens) (Q9HAZ1 whole entry, looked up): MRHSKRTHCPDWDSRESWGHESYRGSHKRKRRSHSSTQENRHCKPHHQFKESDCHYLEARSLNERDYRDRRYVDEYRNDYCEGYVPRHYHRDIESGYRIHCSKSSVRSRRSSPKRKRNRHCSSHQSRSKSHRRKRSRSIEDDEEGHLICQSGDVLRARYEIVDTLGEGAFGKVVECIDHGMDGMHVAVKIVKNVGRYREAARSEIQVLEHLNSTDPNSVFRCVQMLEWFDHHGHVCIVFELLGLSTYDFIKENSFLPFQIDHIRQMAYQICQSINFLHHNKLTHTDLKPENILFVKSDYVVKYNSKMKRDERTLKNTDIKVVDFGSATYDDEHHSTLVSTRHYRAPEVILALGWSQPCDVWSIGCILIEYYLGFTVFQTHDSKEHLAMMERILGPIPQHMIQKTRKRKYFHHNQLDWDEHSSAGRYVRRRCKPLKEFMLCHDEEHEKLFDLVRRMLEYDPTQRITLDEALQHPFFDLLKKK

COc1ccc(-n2c(=O)c(-c3ccc(F)cc3)nc3cnc(N4CCOCC4)nc32)cc1
active: Potency [7] 3.16 µM
4.35%: max response [8, 20]
inactive: Potency [1] > 11.4 µM | activity change, negative = inhibition [2] 12.6% | Potency [3] > 9.22 µM | Potency [4] > 46 µM | outcome [5] | Potency [6] | activity change, negative = inhibition [8] 4.12% | Potency [9] | Potency [10] | Potency [11] | Potency [12] | Potency [13]
3.3%: max response [8, 19]

COc1ccc(-n2c(=O)c(-c3ccc(Cl)cc3)nc3cnc(N4CCNCC4)nc32)cc1
active: Potency [14] 12.6 µM
inactive: Potency [1] > 11.4 µM | Potency [4] > 46 µM | Potency [6] | activity change, negative = inhibition [8] 5.55% | Potency [9] | Potency [10] | Potency [11] | Potency [12] | Potency [13]
16.5%: max response [8, 20]
9.83%: max response [8, 19]

Cn1c(=O)c(-c2ccc(Cl)cc2)nc2cnc(Nc3ccccc3)nc21
23.4%: max response [8, 19]
inactive: activity change, negative = inhibition [15] -22.9% | activity change, negative = inhibition [2] -8.39% | activity, negative = inhibition [16] -6.29% | Potency [3] > 9.22 µM | Potency [4] > 46 µM | outcome [5] | Potency [6] | activity change, negative = inhibition [8] -14.5% | Potency [9] | Potency [10] | Potency [11] | Potency [12] | Potency [13]
-1.32%: max response [8, 20]

COCCn1c(=O)c(-c2ccc(Cl)cc2)nc2cnc(Oc3cccc(Cl)c3)nc21
25.5%: max response [8, 20]
inactive: Potency [1] > 11.4 µM | activity change, negative = inhibition [15] 13.2% | activity change, negative = inhibition [2] -0.0987% | activity, negative = inhibition [16] -8.1% | Potency [3] > 9.22 µM | Potency [4] > 46 µM | outcome [5] | Potency [6] | activity change, negative = inhibition [8] 4.42% | Potency [9] | Potency [11] | Potency [12] | Potency [13]
19.3%: max response [8, 19]

CS(=O)(=O)Nc1cccc(-c2ccc3ncnc(N4CCNCC4)c3c2)c1
active: Potency [14] 12.6 µM | Potency [9] 6.31 µM | Potency [11] 5.01 µM
inactive: Potency [1] > 11.4 µM | activity change, negative = inhibition [15] -1.37% | activity change, negative = inhibition [2] 23.1% | activity, negative = inhibition [16] -16.8% | Potency [3] > 46 µM | Potency [4] > 46 µM | outcome [5] | Potency [6] | Potency [17] | activity change, negative = inhibition [8] 5.65% | Potency [12] | Potency [13]
22.6%: max response [8, 20]
18.2%: max response [8, 19]

COc1ccc(CNc2ncnc3ccc(-c4cccnc4)cc23)c(OC)c1
active: Potency [14] 0.398 µM | Potency [18] 1.26 µM | Potency [9] 14.1 µM | Potency [10] 14.1 µM
-21.1%: max response [8, 20]
-15.1%: max response [8, 19]
inactive: Potency [1] > 11.4 µM | activity change, negative = inhibition [2] 29.9% | activity, negative = inhibition [16] 2.05% | Potency [3] > 46 µM | Potency [4] > 46 µM | outcome [5] | Potency [17] | activity change, negative = inhibition [8] -5.09% | Potency [12] | Potency [13]
